Here are results for three compounds from PubChem BioAssay (NCATS).

Inconclusive results are not listed. Values without a mark were called inactive. The source made the active and inactive calls. Calls follow the shape of the dose curve; as a rule, active = well fitted curve in the direction sought with a large enough effect; inconclusive = small, poorly fitted or top-dose-only effect, or another doubt; inactive = no such curve, though single readings can be large; an effect the other way counts as inactive or inconclusive.
% is scaled to controls: 0 for no effect and ±100 for the full control effect; potency is read from the fitted curve at half-maximal effect.
Also: nearly all actives have a fitted effect of over 70% in size.

A short description of the first test: Primary qHTS for inhibitors of nuclear receptor binding SET domain protein 2 (NSD2) in an isogenic RCH-ACV NSD2 p.E1099K mutant (9B) (AID 1645876). The conditions noted are these: RCH-ACV NSD2 E1099K (9B) viability, CellTiter-Glo, 72 h; series mostly up to 44.9 µM; activity change, negative = viability loss: at the top concentration.
Regarding `COC[C@@H]1OC(=O)c2coc3c2[C@]1(C)C1=C(C3=O)[C@H]2CC[C@H](O)[C@@]2(C)C[C@@H]1OC(C)=O`, the Potency is 820 nM (active).

For the compound `COC(=O)[C@]12CCC(C)(C)C[C@@H]1[C@@H]1C(=O)C=C3[C@]4(C)C=C(C#N)C(=O)C(C)(C)[C@@H]4CC[C@@]3(C)[C@]1(C)CC2`, the Potency is 461 nM (active).

Turning to `c1cc2c(cc1C1OC[C@@H]3C(c4ccc5c(c4)OCO5)OC[C@H]13)OCO2` (stereo partly specified), the “activity change, negative = viability loss” value is -38.1%.

The next test is described as follows: Primary qHTS for inhibitors of nuclear receptor binding SET domain protein 2 (NSD2) in an RCH-ACV wild type WT cells (2C) (AID 1645877). The conditions noted are these: RCH-ACV (leukaemia line) NSD2 WT (2C) viability, CellTiter-Glo, 72 h; series mostly up to 44.9 µM; activity change, negative = cell killing: at the top concentration.
Take `COC[C@@H]1OC(=O)c2coc3c2[C@]1(C)C1=C(C3=O)[C@H]2CC[C@H](O)[C@@]2(C)C[C@@H]1OC(C)=O`: the Potency was 651 nM (active).

On to `COC(=O)[C@]12CCC(C)(C)C[C@@H]1[C@@H]1C(=O)C=C3[C@]4(C)C=C(C#N)C(=O)C(C)(C)[C@@H]4CC[C@@]3(C)[C@]1(C)CC2`, for which the Potency is 326 nM (active).

`c1cc2c(cc1C1OC[C@@H]3C(c4ccc5c(c4)OCO5)OC[C@H]13)OCO2` (stereo partly specified): the “activity change, negative = cell killing” value was -42.8%.
